The values that follow are results of earlier work, collected in PubChem BioAssay AID977608 (Shanghai Institute of Organic Chemistry, 2013).

Hit rate of the full screen: of about 4,300 compounds, about 4,300 (100%) were called active. No cut-off is given here; in the data, nearly all actives have IC50 up to about 1400 µM. So high a share suggests a set chosen from earlier hits. This is one part of the list. Square brackets hold non-standard residues; d marks the D form. Peptide text beside a SMILES is read from it. * marks the point of attachment. 3Pal = N[C@@H](Cc1cccnc1)C(=O)O; hLeu = CC(C)CC[C@H](N)C(=O)O; β3hL = CC(C)C[C@H](N)CC(=O)O; X1 = CC(=O)[C@H](CC(=O)O)N*

This data set is described as follows: literature IC50 values for PDB complexes, PDB-derived complexes (AID 977608). Particulars: PDB protein-ligand complexes.

On to `C[C@]1(c2cc(NC(=O)c3ccc(C#N)cn3)ccc2F)NC(N)O[C@@H](C(F)(F)F)[C@@H]1F` (stereo partly drawn), for which, for the setting “protein: Beta-secretase 1, PDB entry 4j1i”, the IC50 was 40 nM (active).

As to `C[C@]1(c2cc(NC(=O)c3ccc(C#N)cn3)ccc2F)NC(N)O[C@H](C(F)(F)F)[C@@H]1F` (stereo partly drawn), the IC50 (protein: Beta-secretase 1, PDB entry 4j1k) was 13 nM (active).

Regarding `O=C(CCc1cc(C(=O)c2cccc(F)c2)c[nH]1)C[C@@H](O)C(=O)O`, under “protein: DNA nucleotidylexotransferase, Tdt core, PDB entry 4iqt”, the IC50 is 780 nM (active).

Turning to `CC(=O)O[C@]1(C(C)=O)CC[C@H]2[C@@H]3CCC4=CC(=O)CCC4=C3[C@@H](c3ccc(N(C)C)cc3)C[C@@]21C`, the concentration for half-maximal inhibition (IC50) (protein: Progesterone receptor, PDB entry 4oar) was 0.038 nM (active).

Turning to `CC(C)C1=CC2=CC(=O)[C@H]3C(C)(C)CCC[C@]3(C)C2=C(O)C1=O`, the IC50 (protein: Farnesyl pyrophosphate synthase HsFPPS-11, PDB entry 4p0x) was 1200 nM (active).

With `O=C1N=CN2NC(Sc3ccc(F)cc3F)=CC=C2C1c1c(Cl)cccc1Cl` (stereo not drawn), the IC50 (protein: human p38 kinase, Mitogen-activated protein kinase 14, MAPK14, PDB entry 3fc1) was 10 nM (active).

Take `CCCNc1nc(N)c(C(O)c2cccnc2)s1` (stereo not drawn): the half-inhibitory concentration (IC50) (protein: Cyclin-dependent kinase 2, PDB entry 3qtq) was 3100 nM (active).

In the case of `CCCNc1nc(N)c(C(O)c2cccc([N+](=O)[O-])c2)s1` (stereo not drawn), under “protein: Cyclin-dependent kinase 2, PDB entry 3r8v”, the half-inhibitory concentration (IC50) was 2900 nM (active).

`CC(C)Nc1nc(N)c(C(O)c2cccnc2)s1` (stereo not drawn): where the note is “protein: Cyclin-dependent kinase 2, PDB entry 3rk9”, the half-maximal inhibitory concentration (IC50) is 520 nM (active).

For `CCCNc1nc(N)c(C(O)c2ccccn2)s1` (stereo not drawn), where the note is “protein: Cyclin-dependent kinase 2, PDB entry 3s0o”, the concentration for half-maximal inhibition (IC50) was 33000 nM (active).

Consider `CCCNc1nc(N)c(C(O)c2ccc3ccccc3c2)s1` (stereo not drawn), for which the IC50 (protein: Cyclin-dependent kinase 2, PDB entry 3r8u) was 5000 nM (active).

For the compound `CCCNc1nc(N)c(C(O)c2ccncc2)s1` (stereo not drawn), the concentration for half-maximal inhibition (IC50) (protein: Cyclin-dependent kinase 2, PDB entry 3r8z) was 49000 nM (active).

With `COc1cc2nccc(Oc3ccc4oc(Nc5ccc(Cl)cc5)nc4c3)c2cc1OC`, the IC50 (protein: ALK tyrosine kinase receptor (C1097S, R1275Q mutation), PDB entry 4fny) was 16 nM (active).

On to `CC(=O)Nc1cccc(-c2ccn([C@@H](Cc3cc[n+]([O-])cc3)c3ccc(OC(F)F)c(OCC4CC4)c3)n2)c1`, for which the half-maximal inhibitory concentration (IC50) (protein: cAMP-specific 3',5'-cyclic phosphodiesterase 4D, PDB entry 3v9b) was 0.5 nM (active).

In the case of `CN1C2=C(NC[C@@H]1CNc1ccc(C(=O)N[C@@H](CCC(=O)N[C@@H](CCC(=O)O)C(=O)O)C(=O)O)cc1)NC(N)=NC2O` (stereo partly drawn), the 50% inhibitory concentration (IC50) (protein: Cyclic AMP-GMP synthase DncV (deletion mutant D-loop), PDB entry 4u0n) was 1690 nM (active).

Consider `CN1C2C(=NC[C@@H]1CNc1ccc(C(=O)N[C@@H](CCC(=O)N[C@@H](CCC(=O)O)C(=O)O)C(=O)O)cc1)NC(N)=NC2O` (stereo partly drawn), for which the IC50 was 1690 nM (active) (protein: Cyclic AMP-GMP synthase DncV (D193N mutant), PDB entry 4u0m) and 1690 nM (active) (protein: Cyclic AMP-GMP synthase DncV, PDB entry 4u03).

As to `O=C(Nc1nc2ccccc2s1)c1cccc2c1CN(c1nc(C(=O)O)c(CCCOc3ccc(-n4ncc5cncnc54)cc3)s1)CC2`, the half-maximal inhibitory concentration (IC50) (protein: Bcl-2-like protein 1 Bcl-xL, PDB entry 4tuh) was 100000 nM (active).

`Cc1c(-c2c([C@H](OC(C)(C)C)C(=O)O)n(C)c(=O)c3ccccc23)cc(F)c2c1CCCO2`: the half-maximal inhibitory concentration (IC50) (protein: HIV-1 Integrase HIV-1 IN, PDB entry 4ojr) was 38 nM (active).

For the compound `CCc1sc(-c2ccc(OC)c(OCCF)c2)nc1CSc1nc(N)cc(N)n1`, the IC50 (protein: Deoxycytidine kinase, Human dCK C4S-S74E mutant, PDB entry 4jlm) was 22.7 nM (active).

Consider `Cc1ccc(CN(C)c2cc(C)nc3ncnn23)cc1`, for which the IC50 (protein: Bromodomain-containing protein 4, PDB entry 4men) was 125000 nM (active).

Take `C[N+](C)(C)CCCC(=O)O`: the IC50 (protein: human gamma-butyrobetaine hydroxylase, PDB entry 4c5w) is 3300 nM (active).

As to `COc1cc(Nc2nccc(Nc3ccc4c(C)[nH]nc4c3)n2)cc(OC)c1OC`, the IC50 (protein: Bromodomain-containing protein 4 BRD4-1, PDB entry 4o78) was 4600 nM (active).

On to `COc1cc(NC(=O)c2cccc3cccnc23)c(OC)cc1Cl`, for which, under “protein: 3-OXOACYL-[ACYL-CARRIER-PROTEIN] REDUCTASE FABG, PDB entry 4bo1”, the IC50 is 50 nM (active).

For `CC(C)(C)OC(=O)NCc1cn([C@H]2C[C@@H](C(=O)N3CCC[C@H]3C=N)N(C(=O)CCCc3ccccc3)C2)nn1`, the IC50 (protein: PROLYL ENDOPEPTIDASE, PDB entry 4bcc) was 9 nM (active).

For the compound `[N-]=[N+]=N[C@H]1C[C@@H](C(=O)N2CCC[C@H]2C=N)N(C(=O)CCCc2ccccc2)C1`, the IC50 (protein: PROLYL ENDOPEPTIDASE, PDB entry 4bcb) was 3 nM (active).

Regarding `CC(C)C[C@H](NC(=O)[C@@H](Cc1ccc(CN)cc1)NC(=O)[C@H](Cc1ccccc1)N=[N+]=[N-])C(=O)N[C@H](CCS(C)(=O)=O)Cc1ccc(CN)cc1`, for the setting “protein: yeast 20S proteasomes, PDB entry 4inu”, the 50% inhibitory concentration (IC50) is 0.55 nM (active).

Take `Cc1c(O)cccc1C(=O)N[C@H](C(=O)N[C@@H](CO)C(=O)N[C@H](CCS(C)(=O)=O)Cc1ccc(CN)cc1)C(C)C`: the IC50 (protein: yeast 20S proteasomes, PDB entry 4int) is 1600 nM (active).

Consider `NC(=O)[C@H](CCCCNC(=O)[C@@H](Cc1ccc(C(=O)c2ccccc2)cc1)NC(=O)CCC1CCCCC1)NC(=O)/C=C/C(=O)O`, for which the concentration for half-maximal inhibition (IC50) (protein: Cysteine-free Human Insulin Degrading Enzyme, PDB entry 4lte) was 60 nM (active).

Turning to `Nc1nc(Nc2ccc(S(N)(=O)=O)cc2)sc1C(O)c1ccccc1` (stereo not drawn), the IC50 (protein: Cyclin-dependent kinase 2, PDB entry 3rak) was 130 nM (active).

Regarding `COc1cccc(C(O)c2sc(Nc3ccc(S(N)(=O)=O)cc3)nc2N)c1` (stereo not drawn), the concentration for half-maximal inhibition (IC50) (protein: Cyclin-dependent kinase 2, PDB entry 3ral) was 100 nM (active).

For `COc1ccc(C(O)c2sc(Nc3ccc(S(N)(=O)=O)cc3)nc2N)cc1` (stereo not drawn), the 50% inhibitory concentration (IC50) (protein: Cyclin-dependent kinase 2, PDB entry 3s1h) is 17000 nM (active).

In the case of `COc1cccc(C(O)c2sc(Nc3ccccc3)nc2N)c1` (stereo not drawn), the IC50 (protein: Cyclin-dependent kinase 2, PDB entry 3qts) is 3100 nM (active).

In the case of `Nc1nc(Nc2ccc(S(N)(=O)=O)cc2)sc1C(O)c1cccc([N+](=O)[O-])c1` (stereo not drawn), the IC50 (protein: Cyclin-dependent kinase 2, PDB entry 3qtx) is 70 nM (active).

As for `COc1ccc(Nc2nc(-c3cccc(C(=O)Nc4ccc(C(=O)O)cc4)c3)c[n+]3cc[nH]c23)cc1OC`, under “protein: Tyrosine-protein kinase SYK, PDB entry 4pv0”, the concentration for half-maximal inhibition (IC50) was 0.85 nM (active).

Consider `COc1ccc(Cc2nn3c([C@@H](CCCc4ccccc4)[C@@H](C)O)nc(C)c3c(=O)[nH]2)cc1OC`, for which the half-inhibitory concentration (IC50) (protein: cGMP-dependent 3',5'-cyclic phosphodiesterase, PDB entry 4htx) was 4.7 nM (active).

Regarding `CC(=O)N[C@@H](Cc1cccnc1)C(=O)N[C@@H](CC(=O)O)C(=O)N[C@H](CC(=O)N[C@@H](CCC(C)C)C(=O)N[C@@H](CC(=O)O)C(C)=O)CC(C)C` (Ac-[3Pal]D[β3hL][hLeu]-X1), the IC50 runs as follows: (protein: Caspase-3, PDB entry 4jje) 23 nM (active); (protein: Caspase-7, PDB entry 4jj8) 730 nM (active); (protein: Caspase-8, PDB entry 4jj7) 400 nM (active).

On to `CCOc1cc(C(C)(C)C)ccc1C1=N[C@@](C)(c2ccc(Cl)cc2)[C@@](C)(c2ccc(Cl)cc2)N1C(=O)N1CCN(CCCS(C)(=O)=O)CC1`, for which, for the setting “protein: E3 ubiquitin-protein ligase Mdm2 (I50L, P92H, L95I mutation), PDB entry 4ipf”, the IC50 was 18 nM (active).

`CCC(C)(C)NC(=O)[C@@H](c1cccn1C)N(C(=O)Cn1nnc2ccccc21)c1ccc(NC(C)=O)cc1`: the IC50 (protein: 3C-like proteinase, PDB entry 4mds) is 6200 nM (active).

As to `N#CNC(NCc1ccc(S(=O)(=O)c2cccc(OC(F)(F)F)c2)cc1)Nc1ccncc1` (stereo not drawn), the IC50 (protein: Nicotinamide phosphoribosyltransferase, PDB entry 4lts) was 4.4 nM (active).

As to `COc1cccc(-c2cc(C(F)(F)F)[nH]n2)c1`, under “protein: Phenylalanine--tRNA ligase, PDB entry 4p75”, the IC50 was 80000 nM (active).

On to `CCC(=O)O[C@@H]1CC[C@@]2(C)[C@H](CC[C@@H]3[C@@H]2CC[C@]2(C)[C@@H]([C@H](C)CCC(=O)O)CC[C@@H]32)C1`, for which the half-maximal inhibitory concentration (IC50) (protein: vitamin D3 receptor ligand binding domain, PDB entry 3w5t) is 30000 nM (active).

As to `CC1C=CC(C(=O)Nc2ccc(Oc3cc4cnn(C)c4cc3-c3cn[nH]c3)c(F)c2)C(=O)N1c1ccc(F)cc1` (stereo not drawn), where the note is “protein: Hepatocyte growth factor receptor, PDB entry 4eev”, the concentration for half-maximal inhibition (IC50) is 4.7 nM (active).

On to `CC1=C(C(=O)N[C@H](C)C(=O)N[C@@H](Cc2c[nH]c3ccccc23)C(=O)N[C@@H](Cc2ccccc2)[C@@H](O)[C@H](C)CO)Cc2ccccc21`, for which the IC50 (protein: yCP, PDB entry 4qlt) is 2.5 nM (active).

As for `CC1=C(C(=O)N[C@H](C)C(=O)N[C@@H](Cc2c[nH]c3ccccc23)C(=O)N[C@@H](CC2CCCCC2)[C@@H](O)[C@H](C)CO)Cc2ccccc21`, where the note is “protein: yCP, PDB entry 4qlu”, the IC50 was 8.3 nM (active).

`OC(Cc1cnc2ccccn12)([P+](O)(O)O)[P+](O)(O)O`: under “protein: human FARNESYL PYROPHOSPHATE SYNTHETASE, PDB entry 2vf6”, the 50% inhibitory concentration (IC50) is 3 nM (active).
